From PubChem BioAssay (EPA / NIEHS)
Values joined by “and” are separate entries in the source; they are usually repeats but may differ in a detail not shown here. Identical values can stand only once. Inconclusive results are not listed. Active and inactive are the calls of the source. The calls were made as follows: active = hit-call score of the fitted dose curve at least 0.9, where 1 is the maximum; inconclusive = response in the unintended direction; inactive = score below 0.9.

Legend:
[1] = TOX21_p53_BLA_p2_viability: Viability Assessment in the Tox21 HCT-116 p53 Agonism Beta-lactamase Assay, Phase 2 (AID 2283591);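 also: compound exposure lasted 16 h at 37 °C; actives lower the ATP signal meaning cytotoxicity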
Outline: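 HCT116 p53-bla cells, 4000/well, dosed after 5 h plating (217-fold dilution of DMSO stocks) and incubated 16 h at 37C. Viability taken as cellular ATP by CellTiter-Glo luminescence after 30 min RT; signal loss marks cytotoxicity.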

[2] = target: Cellular tumor antigen p53 (Homo sapiens) (UniProt P04637); assay: TOX21_p53_BLA_p2_ratio: Tox21 HCT-116 p53 Agonism Beta-lactamase Assay, Ratio, Phase 2 (AID 2283592)
Outline: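 Cleaved-to-uncleaved substrate ratio (460 vs 530 nm) measured in HCT116 cells with an inducible beta-lactamase reporter linked to p53 activity. Compounds incubated 16 h at 37C before 2 h room-temperature CCF4-AM loading.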

[3] = TOX21_p53_BLA_p3_viability: Viability Assessment in the Tox21 HCT-116 p53 Agonism Beta-lactamase Assay, Phase 3 (AID 2283593);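 also: cells exposed to compound for 16 h before reading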
Outline: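 HCT116 cells, 4000/well, dosed 5 h after plating by pin transfer (217-fold dilution from DMSO stock) and incubated 16 h at 37C, 5% CO2. Viability read as ATP luminescence with CellTiter-Glo after 30 min at room temperature.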

[4] = target: Cellular tumor antigen p53 (Homo sapiens) (UniProt P04637); assay: TOX21_p53_BLA_p3_ratio: Tox21 HCT-116 p53 Agonism Beta-lactamase Assay, Ratio, Phase 3 (AID 2283596)
Outline: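 Cells were seeded at 4000/well, rested 5 h at 37C, then dosed with DMSO compound solutions (217-fold dilution) for 16 h. CCF4-AM substrate was loaded for 2 h at room temperature, and the 460/530 nm emission ratio was fitted for gain of signal versus DMSO.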

[5] = TOX21_p53_BLA_p4_viability: Viability Assessment in the Tox21 HCT-116 p53 Agonism Beta-lactamase Assay, Phase 4 (AID 2283597);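 also: hits lower the luminescence signal meaning cytotoxicity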
Outline: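 Viability is taken as cellular ATP: after 16 h compound exposure of HCT116 cells and a 2 h room-temperature CCF4-AM substrate step, CellTiter-Glo reagent is added and luminescence is measured 30 min later.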

[6] = target: Cellular tumor antigen p53 (Homo sapiens) (UniProt P04637); assay: TOX21_p53_BLA_p5_ratio: Tox21 HCT-116 p53 Agonism Beta-lactamase Assay, Ratio, Phase 5 (AID 2283599)
Outline: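 HCT-116 p53-bla cells (4000/well) plated 5 h, dosed with compound (217-fold DMSO dilution) for 16 h at 37 C; CCF4-AM substrate 2 h at room temperature. Activity is the 460/530 nm emission ratio (405 nm excitation), fitted in gain-of-signal direction versus DMSO.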

[7] = TOX21_p53_BLA_p5_viability: Viability Assessment in the Tox21 HCT-116 p53 Agonism Beta-lactamase Assay, Phase 5 (AID 2283600)
Outline: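 Viability is taken from cellular ATP content, measured by luciferase luminescence in the same wells after the beta-lactamase ratio read. Cells are seeded at 4000 per well and exposed to DMSO-dissolved compounds, diluted 217-fold, for 16 h.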

[8] = target: Cellular tumor antigen p53 (Homo sapiens) (UniProt P04637); assay: TOX21_p53_BLA_p4_ratio: Tox21 HCT-116 p53 Agonism Beta-lactamase Assay, Ratio, Phase 4 (AID 2283601)
Outline: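 HCT-116 p53 beta-lactamase reporter cells (4000/well) preincubated 5 h, then compound (217-fold dilution of DMSO stock) for 16 h at 37C. CCF4-AM substrate added 2 h at room temperature; 460/530 nm emission ratio fitted upward versus DMSO.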

THRB (gene 7068) [9] = target: THRB (gene 7068) (UniProt P10828); assay: TOX21_TRB_BLA_Antagonist_Followup_ratio: Tox21 Thyroid Hormone Receptor beta Antagonism Beta-lactamase (BLA) Follow-Up Assay, Ratio (AID 2283958)
Outline: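 Using charcoal-stripped 2% FBS medium, human TRβ-LBD/GAL4 reporter HEK293T cells received test compounds for 18 h. The endpoint is the cleaved-to-uncleaved substrate ratio (460/530 nm).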

[10] = TOX21_TRB_BLA_Antagonist_Followup_viability: Viability Assessment in the Tox21 Thyroid Hormone Receptor beta Antagonism Beta-lactamase (BLA) Follow-Up Assay (AID 2283961)
Outline: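 Cytotoxicity is measured in parallel with the antagonist-mode TRβ beta-lactamase screen, using ATP-coupled luciferase luminescence. Engineered HEK293T cells are treated for 18 h with 11-point compound series in triplicate.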

THRB (gene 7068) [11] = target: THRB (gene 7068) (UniProt P10828); assay: TOX21_TRB_COA_Antagonist_Followup_ratio: Tox21 Thyroid Hormone Receptor beta Antagonism through Coactivator Recruitment Follow-Up Assay, Ratio (AID 2283967)
Outline: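 GST-TRb LBD 5.0 nM + 0.10% BSA, compound added; fluorescein-SRC-2 peptide 200 nM, Tb-anti-GST Ab 2 nM. TR-FRET, ex 340 / em 520:495 ratio. Norm: DMSO 0%, T3 100%.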

[12] = TOX21_TR_RXR_BLA_Antagonist_Followup_viability: Viability Assessment in the Tox21 Thyroid Hormone Receptor beta Retinoid X Receptor alpha (RXRa) Antagonism Beta-lactamase (BLA) Follow-Up Assay (AID 2283979)
Outline: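 RXRa-bla HEK293T cells (2,500/well, phenol red-free DMEM, 2% charcoal-stripped FBS) were attached 5 h, then exposed to compounds at 11 concentrations in triplicate for 16 h at 37C. Viability measured by CellTiter-Glo ATP luminescence, bidirectional fitting versus DMSO.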

[13] = target: Retinoic acid receptor RXR-alpha (Homo sapiens) (UniProt P19793); assay: TOX21_TR_RXR_BLA_Antagonist_Followup_ratio: Tox21 Thyroid Hormone Receptor beta Retinoid X Receptor alpha (RXRa) Antagonism Beta-lactamase (BLA) Follow-Up Assay, Ratio (AID 2283972)
Outline: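 Antagonist mode used GAL4 UAS-driven beta-lactamase in HEK293T cells expressing RXRa, treated for 16 h with compound concentration series. Activity was taken from the blue/green (460:530 nm) ratio of cleaved to uncleaved substrate.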

PGR (gene 5241) [14] = target: PGR (gene 5241) (UniProt P06401); assay: TOX21_PR_BLA_Followup_Antagonist_ratio: Tox21 HEK293 Progesterone Receptor (PR) Antagonism Beta-lactamase Follow-Up Assay, Ratio (AID 2283934);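 also: PR-UAS-bla HEK293T cells stimulated with 1 nM R5020 agonist for 16 hr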
Outline: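 Measured in PR-UAS-bla HEK293T cells co-treated with compound and 1 nM promegestone for 16 hr; beta-lactamase ratio read after 2 h FRET substrate loading, with parallel CellTiter-Glo cytotoxicity.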

[15] = TOX21_PR_BLA_Followup_Agonist_viability: Viability Assessment in the Tox21 HEK293 Progesterone Receptor (PR) Agonism Beta-lactamase Follow-Up Assay (AID 2283935);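 also: signal loss means lower viability so actives are cytotoxic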
Outline: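 Viability is read as CellTiter-Glo luminescence, where loss of signal indicates cytotoxicity. The cells are PR-UAS-bla HEK293T given compounds for 16 hr at 37C and 5% CO2, in the same wells used for the bla readout.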

[16] = TOX21_PR_BLA_Followup_Antagonist_viability: Viability Assessment in the Tox21 HEK293 Progesterone Receptor (PR) Antagonism Beta-lactamase Follow-Up Assay (AID 2283936);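 also: cells exposed to compound with R5020 agonist for 16 h; hits lower the luminescence signal meaning cytotoxicity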
Outline: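 PR-UAS-bla HEK293T cells in medium with 2% charcoal-stripped FBS were treated with compounds plus R5020 for 16 hr at 37C. After the beta-lactamase read, CellTiter-Glo was added to the same wells and luminescence read after 30 min at room temperature.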

PGR (gene 5241) [17] = target: PGR (gene 5241) (UniProt P06401); assay: TOX21_PR_LUC_Followup_Antagonist: Tox21 HEK293 Progesterone Receptor (PR) Antagonism Luciferase Follow-Up Assay (AID 2283938);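 also: curve fitted upward as signal gain over DMSO baseline despite antagonist label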
Outline: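 A follow-up to the PR bla screen using HEK293-PR-A-luc cells, multiplexed with cell viability to flag cytotoxicity. Reporter luminescence after 16 h compound exposure was analysed relative to DMSO.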

[18] = TOX21_PR_LUC_Followup_Antagonist_viability: Viability Assessment in the Tox21 HEK293 Progesterone Receptor (PR) Antagonism Luciferase Follow-Up Assay (AID 2283940)
Outline: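 Loss of CellTiter-Glo ATP signal indicates cytotoxicity in HEK293-PR-A-luc cells grown in 10% charcoal-stripped FBS medium, seeded 3,000 per well and incubated 16 h with compound at 37C.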

Measured: AC50

THRB (gene 7068), sequence (P10828 whole entry, looked up, the tested form may be a part): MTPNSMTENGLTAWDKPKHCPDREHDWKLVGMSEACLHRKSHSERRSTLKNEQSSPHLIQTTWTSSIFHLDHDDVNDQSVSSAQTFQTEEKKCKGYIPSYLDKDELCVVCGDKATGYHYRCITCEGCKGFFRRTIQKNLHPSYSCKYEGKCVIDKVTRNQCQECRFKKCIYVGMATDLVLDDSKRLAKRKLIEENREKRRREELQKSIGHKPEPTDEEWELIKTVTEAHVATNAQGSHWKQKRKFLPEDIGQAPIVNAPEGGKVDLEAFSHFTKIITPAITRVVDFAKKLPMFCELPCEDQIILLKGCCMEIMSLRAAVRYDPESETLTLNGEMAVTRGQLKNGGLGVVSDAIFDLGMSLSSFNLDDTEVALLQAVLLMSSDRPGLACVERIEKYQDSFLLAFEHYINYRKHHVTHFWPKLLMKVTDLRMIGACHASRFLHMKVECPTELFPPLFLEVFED
PGR (gene 5241), sequence (P06401 whole entry, looked up): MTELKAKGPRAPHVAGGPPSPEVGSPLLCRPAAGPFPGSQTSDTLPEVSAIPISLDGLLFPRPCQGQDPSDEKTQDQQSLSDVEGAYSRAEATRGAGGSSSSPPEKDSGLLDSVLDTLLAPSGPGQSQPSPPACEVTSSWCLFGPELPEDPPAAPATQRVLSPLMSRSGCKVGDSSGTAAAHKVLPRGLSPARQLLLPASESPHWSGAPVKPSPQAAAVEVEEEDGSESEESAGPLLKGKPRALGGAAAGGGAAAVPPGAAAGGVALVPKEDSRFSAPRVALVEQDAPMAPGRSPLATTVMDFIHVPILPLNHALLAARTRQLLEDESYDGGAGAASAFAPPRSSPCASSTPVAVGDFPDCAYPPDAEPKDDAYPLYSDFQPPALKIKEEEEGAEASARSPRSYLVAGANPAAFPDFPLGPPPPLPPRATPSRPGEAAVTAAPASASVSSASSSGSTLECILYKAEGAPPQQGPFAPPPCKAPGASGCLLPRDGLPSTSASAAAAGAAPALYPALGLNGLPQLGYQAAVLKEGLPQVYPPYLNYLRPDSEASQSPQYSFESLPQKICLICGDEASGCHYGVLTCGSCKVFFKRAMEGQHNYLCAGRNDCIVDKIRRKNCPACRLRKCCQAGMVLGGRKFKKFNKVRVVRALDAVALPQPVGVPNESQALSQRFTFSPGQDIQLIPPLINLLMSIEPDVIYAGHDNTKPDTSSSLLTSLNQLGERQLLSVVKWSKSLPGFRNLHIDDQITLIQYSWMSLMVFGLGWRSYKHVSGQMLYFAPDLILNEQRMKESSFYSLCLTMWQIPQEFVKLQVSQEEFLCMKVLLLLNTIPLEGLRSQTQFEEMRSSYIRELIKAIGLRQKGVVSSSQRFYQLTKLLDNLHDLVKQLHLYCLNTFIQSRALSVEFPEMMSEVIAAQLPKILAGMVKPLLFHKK
Cellular tumor antigen p53 (Homo sapiens), sequence (P04637 whole entry, looked up): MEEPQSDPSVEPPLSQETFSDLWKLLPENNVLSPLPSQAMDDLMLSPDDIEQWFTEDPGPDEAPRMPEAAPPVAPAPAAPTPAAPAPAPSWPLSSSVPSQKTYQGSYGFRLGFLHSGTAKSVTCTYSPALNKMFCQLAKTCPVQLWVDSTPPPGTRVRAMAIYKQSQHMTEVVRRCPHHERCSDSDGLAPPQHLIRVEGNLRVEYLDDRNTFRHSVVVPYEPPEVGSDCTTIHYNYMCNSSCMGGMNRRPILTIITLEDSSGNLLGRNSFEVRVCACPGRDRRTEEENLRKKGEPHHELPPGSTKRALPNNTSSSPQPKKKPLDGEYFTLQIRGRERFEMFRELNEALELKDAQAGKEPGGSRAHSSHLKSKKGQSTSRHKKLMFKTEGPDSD
Retinoic acid receptor RXR-alpha (Homo sapiens), sequence (P19793 whole entry, looked up, the tested form may be a part): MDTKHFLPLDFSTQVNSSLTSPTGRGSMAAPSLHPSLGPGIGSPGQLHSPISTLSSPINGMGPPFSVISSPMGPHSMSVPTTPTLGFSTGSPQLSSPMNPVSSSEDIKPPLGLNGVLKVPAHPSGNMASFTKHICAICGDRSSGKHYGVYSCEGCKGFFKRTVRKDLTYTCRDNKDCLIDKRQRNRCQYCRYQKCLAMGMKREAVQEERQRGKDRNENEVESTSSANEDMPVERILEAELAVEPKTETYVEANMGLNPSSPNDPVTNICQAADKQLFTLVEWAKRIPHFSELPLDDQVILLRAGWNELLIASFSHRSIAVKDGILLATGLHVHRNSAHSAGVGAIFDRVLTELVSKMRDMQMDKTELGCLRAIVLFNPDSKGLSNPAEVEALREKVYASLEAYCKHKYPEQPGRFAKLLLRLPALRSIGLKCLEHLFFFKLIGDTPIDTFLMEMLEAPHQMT

CCCCCOc1ccc(C2SC(=O)NC2=O)cc1OCC (stereo unspecified)
active: THRB (gene 7068) [9] 1.76 µM | THRB (gene 7068) [11] 10.8 µM
inactive: [1] | [2] | [3] | [4] | [5] | [6] | [7] | [8] | [10] | [12]

Cc1cc(Nc2ccccc2C(=O)O)ccc1Cl
active: [2] 8.52 µM | [5] 31.9 µM | [6] 17.4 µM | [8] 23 µM | THRB (gene 7068) [9] 51.5 µM
inactive: [1] | [3] | [4] | [7] | [10] | THRB (gene 7068) [11] | [13] | [12]

CC(=O)Oc1ccc2c(c1)CC[C@@H]1[C@@H]2CC[C@]2(C)[C@@H](O)CC[C@@H]12
active: PGR (gene 5241) [14] 0.846 µM | PGR (gene 5241) [17] 0.449 µM
inactive: [1] | [2] | [3] | [4] | [5] | [6] | [7] | [8] | [15] | [16]

C=C1C(CCl)(CCl)C2(Cl)C(Cl)C(Cl)C1(Cl)C2(Cl)Cl (stereo unspecified)
inactive: [15] | [16] | PGR (gene 5241) [17] | [18]
active: [1] 50.6 µM and 13.5 µM | [2] 76.7 µM and 35.7 µM | [3] 45.6 µM and 12 µM | [4] 86.4 µM and 20.9 µM | [5] 67.2 µM and 17.1 µM | [6] 68.4 µM and 24.1 µM | [7] 45.6 µM and 15.7 µM | [8] 86.6 µM and 36.1 µM | PGR (gene 5241) [14] 23 µM

CO[C@H]1C[C@@H]2CC[C@@H](C)[C@@](O)(O2)C(=O)C(=O)N2CCCC[C@H]2C(=O)O[C@H]([C@H](C)C[C@@H]2CC[C@@H](OCCO)[C@H](OC)C2)CC(=O)[C@H](C)/C=C(\C)[C@@H](O)[C@@H](OC)C(=O)[C@H](C)C[C@H](C)\C=C/C=C/C=C/1C
active: [1] 19.2 µM | [2] 17.9 µM | [3] 27.4 µM | [4] 40.2 µM | [5] 21.9 µM | [6] 21.9 µM | [7] 20.6 µM | [8] 23 µM
inactive: THRB (gene 7068) [9] | [10] | THRB (gene 7068) [11] | [12]

C[C@]12C=CC(=O)C=C1[C@@H](F)C[C@@H]1[C@@H]2[C@@H](O)C[C@@]2(C)[C@H]1CC[C@]2(O)C(=O)CO
active: [3] 37.3 µM | [4] 43.5 µM
inactive: [1] | [2] | [5] | [6] | [7] | [8] | PGR (gene 5241) [14] | [16] | [18]

CC1(C)N=C(N)N=C(N)N1c1ccc(Cl)cc1
inactive: [4] | [6] | [8] | THRB (gene 7068) [9] | THRB (gene 7068) [11] | [13] | [12]
active: [1] 6.72 µM | [2] 28.2 µM | [3] 13.9 µM | [5] 6.46 µM | [7] 7.84 µM | [10] 32.1 µM
